Laboratory results taken from PubChem BioAssay.
Active and inactive are the calls of the source. Unless noted, the rule behind the calls is not given here.

Legend:
[1] = A549 cell viability effects, profiling panel, calcein-AM fluorescence, 48 h, basal (AID 1162); conditions: higher = more signal; note: test concentration not given here
[2] = adipocyte viability effects, profiling panel, cell-based, 3T3-L1 adipocytes, calcein-AM fluorescence, 48 h, basal (AID 1163); conditions: 3T3-L1 adipocytes viability, higher = more signal; note: test concentration not given here
[3] = HepG2 cell viability effects, profiling panel, calcein-AM fluorescence, 48 h, basal (AID 1164); conditions: higher = more signal; note: test concentration not given here
[4] = MM1S cell viability effects, profiling panel, calcein-AM fluorescence, 48 h, basal (AID 1165); conditions: higher = more signal;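 note: viability of MM1S multiple myeloma cells under basal unstimulated conditions; test concentration not given here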
[5] = basal RPMI8226 viability, no added stimulus, profiling panel, cell-based, calcein-AM fluorescence, 48 h, PK04 Diversity Set (AID 1166); conditions: RPMI8226 myeloma viability, higher = more signal;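 note: cells grown under basal conditions without added stimulus; test concentration not given here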
[6] = basal HepG2 mitochondrial membrane potential changes, profiling panel, cell-based, JC-1 fluorescence, 24 h, 100 nL compound (AID 1167); conditions: higher = more signal; note: test concentration not given here
[7] = basal 3T3-L1 adipocyte mitochondrial potential changes, profiling panel, cell-based, JC-1 fluorescence, 3T3-L1 adipocytes, 24 h, 100 nL compound (AID 1168); conditions: JC-1 mitochondrial fluorescence, higher = more signal, called active from +8 up or from −8 down; note: test concentration not given here
[8] = basal RPMI8226 mitochondrial membrane potential changes, profiling panel, cell-based, JC-1 fluorescence, 24 h, 100 nL compound (AID 1169); conditions: RPMI8226 myeloma, JC-1 mitochondrial potential fluorescence, higher = more signal; note: test concentration not given here
[9] = basal MM1S mitochondrial membrane potential changes, profiling panel, cell-based, JC-1 fluorescence, 24 h, 100 nL compound (AID 1170); conditions: higher = more signal; note: test concentration not given here
[10] = A549 lung cancer cell viability effects, profiling panel, resazurin fluorescence, 24 h, PK04 Diversity Set (AID 1171); conditions: higher = more signal, called active from +8 up or from −8 down; note: test concentration not given here
[11] = HepG2 liver cancer cell viability effects, profiling panel, resazurin fluorescence, 24 h, PK04 Diversity Set (AID 1172); conditions: higher = more signal; note: test concentration not given here
[12] = basal S. cerevisiae growth modulation, no modifier, primary screen, OD600, strain BY4716, 24 h, basal condition (AID 1173); conditions: OD600, 24 h, higher = more signal, called active from +8 up or from −8 down
[13] = MM1S myeloma cell viability, profiling panel, resazurin fluorescence, basal, 24 h, PK04 Diversity Set (AID 1174); conditions: higher = more signal, called active from +8 up or from −8 down;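 note: MM1S multiple myeloma cell line; test concentration not given here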
[14] = biological target: Dihydroorotate dehydrogenase (quinone), mitochondrial (Plasmodium falciparum (isolate 3D7)) (UniProt Q08210); assay: PfDHODH enzyme inhibitors, primary screen, biochemical, C-terminal His tag, absorbance 600 nm (AID 1175); conditions: DCIP absorbance 600 nm, higher = more signal, called active from +8 up or from −8 down;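 note: recombinant parasite enzyme with a five histidine tag at its C terminus; test concentration not given here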
[15] = P. aeruginosa biofilm formation inhibitors, primary screen, strain PAO1, LB-PBS medium, absorbance 600 nm (AID 1176); note: test concentration not given here; conditions: P. aeruginosa PAO1 growth/biofilm, A600, 12 h; higher = more signal
[16] = S. cerevisiae RM11-1a growth modifiers, primary screen, strain RM11-1a, OD600, basal, 24 h (AID 1177); conditions: OD600, 24 h, higher = more signal, called active from +8 up or from −8 down;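 note: cultures grown under basal conditions with no added stressor; test concentration not given here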
[17] = E. coli acrAB mutant growth effects, primary screen, E. coli filamentation inducers, strain DRC39, OD650, 24 h (AID 1178); conditions: higher = more signal, called active from +8 up or from −8 down;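 note: growth measured as culture turbidity by optical density at 650 nm; test concentration not given here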
[18] = E. coli acrAB mutant growth effects, primary screen, E. coli filamentation inducers, strain DRC39, OD650, 48 h (AID 1179);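 note: screen aims at cell division blockers that make cells filament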; conditions: E. coli DRC39 delta-acrAB growth, higher = more signal, called active from +8 up or from −8 down
[19] = RPMI8226 myeloma cell viability, profiling panel, resazurin fluorescence, basal, 24 h, PK04 Diversity Set (AID 1180); conditions: higher = more signal;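 note: RPMI8826 multiple myeloma cell line at 5000 cells per well; test concentration not given here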
[20] = biological target: E3 ubiquitin-protein ligase XIAP (Homo sapiens) (UniProt P98170); assay: XIAP binders, primary screen, biophysical, small-molecule microarray, fluorescence 635 nm (AID 1181); conditions: small-molecule microarray binding, higher = more signal;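 note: score merges 667 nm emission and signal to noise over triplicate slides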
Chain of E3 ubiquitin-protein ligase XIAP (Homo sapiens) (P98170 whole entry, looked up): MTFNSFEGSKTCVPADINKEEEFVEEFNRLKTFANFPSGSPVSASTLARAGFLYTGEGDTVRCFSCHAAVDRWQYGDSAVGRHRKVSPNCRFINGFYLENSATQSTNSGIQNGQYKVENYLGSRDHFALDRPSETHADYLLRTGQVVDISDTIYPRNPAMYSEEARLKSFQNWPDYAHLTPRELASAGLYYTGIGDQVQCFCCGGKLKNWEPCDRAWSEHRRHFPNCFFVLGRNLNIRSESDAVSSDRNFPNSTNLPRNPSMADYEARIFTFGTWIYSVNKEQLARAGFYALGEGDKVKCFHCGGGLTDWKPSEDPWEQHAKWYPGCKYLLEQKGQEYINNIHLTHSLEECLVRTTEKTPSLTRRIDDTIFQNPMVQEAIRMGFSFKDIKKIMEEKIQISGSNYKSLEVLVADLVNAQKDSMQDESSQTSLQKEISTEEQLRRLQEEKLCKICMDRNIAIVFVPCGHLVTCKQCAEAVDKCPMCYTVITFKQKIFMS

Chain of Dihydroorotate dehydrogenase (quinone), mitochondrial (Plasmodium falciparum (isolate 3D7)) (Q08210 whole entry, looked up): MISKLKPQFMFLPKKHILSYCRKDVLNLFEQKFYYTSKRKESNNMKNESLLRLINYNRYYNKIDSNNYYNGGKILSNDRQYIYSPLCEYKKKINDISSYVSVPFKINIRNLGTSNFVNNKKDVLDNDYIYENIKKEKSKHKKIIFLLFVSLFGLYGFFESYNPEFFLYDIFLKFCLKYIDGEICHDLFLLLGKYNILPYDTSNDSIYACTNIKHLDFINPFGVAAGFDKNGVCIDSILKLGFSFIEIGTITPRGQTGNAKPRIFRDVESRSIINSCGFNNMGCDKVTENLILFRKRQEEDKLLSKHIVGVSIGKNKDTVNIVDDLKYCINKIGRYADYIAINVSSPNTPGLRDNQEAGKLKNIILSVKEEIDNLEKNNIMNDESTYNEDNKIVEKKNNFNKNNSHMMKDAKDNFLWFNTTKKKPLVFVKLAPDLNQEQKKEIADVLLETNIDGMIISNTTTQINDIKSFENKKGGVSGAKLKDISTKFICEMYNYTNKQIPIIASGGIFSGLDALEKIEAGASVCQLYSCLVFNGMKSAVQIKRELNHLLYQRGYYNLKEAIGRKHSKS

Compound	z-score [1]	z-score [2]	z-score [3]	z-score [4]	z-score [5]	z-score [6]	z-score [7]	z-score [8]	z-score [9]	z-score [10]	z-score [11]	z-score [12]	z-score [13]	composite z-score [14]	z-score [15]	z-score [16]	z-score [17]	z-score [18]	z-score [19]	composite z-score [20]
COCCOC(=O)N1C(=O)[C@@]2(c3cc(C#CCNC(N)=O)ccc31)[C@H](c1ccc(O)cc1)N1[C@H](c3ccccc3)[C@H](c3ccccc3)OC(=O)[C@H]1[C@@H]2C(=O)N1CCN(c2ncccn2)CC1	-0.652	-0.901	0.527	-0.0396	-1.05	-2.34	0.703 (inactive)	-0.322	-1.14	-0.163 (inactive)	0.392	2.72 (inactive)	-0.441 (inactive)	-0.265 (inactive)	2.81 (inactive)	3.03 (inactive)	-0.123 (inactive)	0.0896 (inactive)	-0.0784	-0.205
CO[C@H]1O[C@H](CO)[C@@H](OC(=O)CCc2ccccc2)[C@H](OC(=O)c2cc3ccccc3[nH]2)[C@H]1OC(=O)c1cc2ccccc2[nH]1	0.98	0.679	0.138	-2.82	-2.54	-2.04	1.36 (inactive)	-0.502	-1.1	-2.84 (inactive)	-1.4	-1.14 (inactive)	-2.09 (inactive)	-1.62 (inactive)	1.38 (inactive)	0.033 (inactive)	0.367 (inactive)	1.2 (inactive)	-2.49	-0.156
COc1cc2c(cc1OC)CN(C(=O)[C@@H]1[C@H]3C(=O)O[C@H](c4ccccc4)[C@H](c4ccccc4)N3[C@H](c3ccc(O)cc3)[C@@]13C(=O)Nc1ccc(C#CCCO)cc13)CC2	-0.446	-0.423	-0.314	-0.0118	0.191	-2.29	0.0304 (inactive)	-0.294	-0.492	0.156 (inactive)	0.0462	1.03 (inactive)	-1.22 (inactive)	0.838 (inactive)	1.2 (inactive)	1.66 (inactive)	0.437 (inactive)	0.258 (inactive)	-0.657	-0.269
COCC1=C2[C@@H](CCc3ccccc3)OB(O)C[C@@H]2[C@@H]2C(=O)N(C)C(=O)[C@@H]2C1	-0.0482	-0.184	-0.187	-0.145	-0.126	-1.54	0.176 (inactive)	-0.0658	-0.239	-0.425 (inactive)	-0.227	-0.926 (inactive)	-0.439 (inactive)	-0.173 (inactive)	0.294 (inactive)	0.0903 (inactive)	-0.0919 (inactive)	0.0253 (inactive)	-0.377	0.0512
COc1ccc([Si](C)(C)[C@@H]2[C@@H](CC(=O)N3Cc4ccccc4C[C@H]3CO)O[C@]3(C(=O)N(c4ccccc4)c4ccccc43)[C@H]2C)cc1	-0.77	0.703	-2.85	-2.37	-4.35	1.37	0.631 (inactive)	-1.06	-2.08	-1.39 (inactive)	-1.05	0.318 (inactive)	-2.64 (inactive)	1.13 (inactive)	0.626 (inactive)	2.42 (inactive)	0.33 (inactive)	-0.165 (inactive)	-4.45	2.42
C=C(/C(=C/C[C@@H](OC(C)=O)c1ccc(CO)o1)c1cc(C(=O)OC)ccc1OC)C(C)C	1.62	-0.634	0.377	-0.998	0.0028	-0.241	-0.298 (inactive)	-0.544	-1.2	-0.0571 (inactive)	-0.0187	-0.367 (inactive)	-0.912 (inactive)	-0.805 (inactive)	0.731 (inactive)	0.4 (inactive)	0.769 (inactive)	0.533 (inactive)	-0.0967	0.146
CCCC=C(CCC)[C@@H](NS(=O)(=O)c1cccc2cccnc12)c1ccc(-c2ccccc2)cc1	-0.97	-0.411	-0.615	-1.95	-4.54	-3.54	-0.0229 (inactive)	-0.361	-0.844	0.864 (inactive)	1.15	0.928 (inactive)	1.02 (inactive)	-0.0926 (inactive)	-0.787 (inactive)	0.52 (inactive)	-0.24 (inactive)	-0.342 (inactive)	1.27	0.072
CCc1cccc(NC(=O)O[C@H]2[C@H](OC(=O)Nc3ccccc3)[C@H](OC(=O)Nc3ccccc3)[C@@H](OC)O[C@@H]2CO)c1	-1.97	1.18	-5.14	-3.46	-4.3	-2.34	0.867 (inactive)	-1.2	-2.32	-4.35 (inactive)	-3.47	0.885 (inactive)	-4.46 (inactive)	0.0661 (inactive)	1.78 (inactive)	1.12 (inactive)	0.0415 (inactive)	0.0166 (inactive)	-6.11	0.306
O=C1O[C@H](c2ccccc2)[C@H](c2ccccc2)N2[C@H]1[C@@H](C(=O)Nc1nc3ccccc3s1)[C@]1(C(=O)Nc3ccc(C#CC4=CCCCC4)cc31)[C@H]2c1ccc(O)cc1	0.397	-0.197	0.992	-1.01	-2.01	-2.82	-0.216 (inactive)	-0.886	-0.991	0.229 (inactive)	0.98	-1.03 (inactive)	0.306 (inactive)	0.667 (inactive)	0.517 (inactive)	-0.286 (inactive)	0.442 (inactive)	0.382 (inactive)	0.422	-0.13
COC(=O)[C@@]1(Cc2ccc(F)cc2)[C@H]2c3cc(C(=O)N4CCCC4)n(C)c3C[C@H]2CN1C(=O)c1ccccc1	-0.893	0.502	-0.429	-1.63	-1.01	1.29	-1 (inactive)	-0.392	-0.206	1.13 (inactive)	0.0015	-1.24 (inactive)	-0.698 (inactive)	-0.316 (inactive)	0.523 (inactive)	0.309 (inactive)	-0.359 (inactive)	-0.482 (inactive)	-0.069	0.49
O=C1c2ccccc2[C@](Cc2ccccc2I)(C(=O)NC2CC2)[C@H](c2ccc(CO)cc2)N1Cc1ccccc1C(F)(F)F	0.319	0.865	-0.0085	-0.645	-2.83	0.476	0.347 (inactive)	-0.761	-0.154	0.272 (inactive)	-0.113	-0.637 (inactive)	0.762 (inactive)	0.129 (inactive)	0.842 (inactive)	0.108 (inactive)	0.169 (inactive)	-0.707 (inactive)	0.154	0.125
C=CC1c2cc(O)c(OC)cc2CCN1Cc1ccc([N+](=O)[O-])o1 (stereo not given)	0.654	-0.187	-0.143	-0.429	0.413	-0.22	0.362 (inactive)	-0.0931	0.877	0.0283 (inactive)	-0.362	0.193 (inactive)	0.336 (inactive)	0.294 (inactive)	-1.03 (inactive)	1.11 (inactive)	0.148 (inactive)	-0.217 (inactive)	0.685	0.188
C=C[C@H](C)[C@H](OC(=O)Nc1ccc(OC)cc1)c1ccc(OCCO)cc1	0.366	-0.402	0.692	-0.412	-1.83	-0.569	0.627 (inactive)	-0.0376	0.873	-0.262 (inactive)	-0.178	-5.91 (inactive)	1.69 (inactive)	-0.285 (inactive)	0.413 (inactive)	-0.354 (inactive)	1.43 (inactive)	0.465 (inactive)	0.603	0.34
C=CCN1C(=O)[C@]2(O[C@H](CCO)[C@@H]([Si](C)(C)c3ccc(OC)cc3)[C@@H]2C)c2cc(NC(=O)c3ccc(OC)cc3)ccc21	-3.78	-0.562	-4.65	-2.69	-4.38	-0.446	0.96 (inactive)	-0.953	-2.2	-3.7 (inactive)	-4.24	-1.07 (inactive)	-4.56 (inactive)	-0.224 (inactive)	1.98 (inactive)	2.23 (inactive)	0.626 (inactive)	-0.723 (inactive)	-6.22	0.401
COCCOC(=O)N1C(=O)[C@@]2(c3cc(C#CCCO)ccc31)[C@H](c1ccccc1OCCO)N1[C@H](c3ccccc3)[C@H](c3ccccc3)OC(=O)[C@H]1[C@@H]2C(=O)N1CCCCCCC1	0.66	0.961	1.03	0.115	-0.004	0.454	0.339 (inactive)	-0.155	-1.31	0.596 (inactive)	0.543	0.971 (inactive)	-0.649 (inactive)	0.495 (inactive)	1.32 (inactive)	2.11 (inactive)	-0.255 (inactive)	0.343 (inactive)	0.484	0.236
Cc1nc2cc(Br)ccc2c(=O)n1Cc1cccc(O)c1	-0.508	-0.396	0.454	-0.301	0.244	-0.0434	1.62 (inactive)	-0.536	-0.432	0.246 (inactive)	0.674	-0.496 (inactive)	-1.23 (inactive)	0.0596 (inactive)	1.38 (inactive)	0.0164 (inactive)	0.381 (inactive)	0.776 (inactive)	-0.505	0.0674
Cc1cccc([C@H]2C[C@H]3C(I)=C[C@@H]2C(=O)[C@]32CO2)c1	-0.985	-0.176	-0.902	-3.19	-3.12	-1.45	0.224 (inactive)	-0.889	-0.753	-0.109 (inactive)	0.644	-10.5 (active)	-0.415 (inactive)	0.284 (inactive)	0.531 (inactive)	-0.639 (inactive)	-0.545 (inactive)	-1.15 (inactive)	0.305	0.49
CO[C@H]1O[C@H](CO)[C@@H](OC(=O)Nc2cccc(F)c2)[C@H](OC(=O)Nc2ccccc2-c2ccccc2)[C@H]1OC(=O)Nc1ccccc1-c1ccccc1	-4.26	0.737	-4.76	-3.44	-4.3	0.0525	0.461 (inactive)	-0.936	-1.88	-6.1 (inactive)	-4.61	0.748 (inactive)	-5.86 (inactive)	0.791 (inactive)	1.16 (inactive)	1.03 (inactive)	-0.852 (inactive)	-0.516 (inactive)	-4.87	-0.0925
